What was measured:
Assay in all cases: log2 ratio of Biotin-Ahx-Ub-VS probe labelling (fragment/DMSO); higher = less target engagement (more negative = stronger competition), active = hit call of the paper (q ≤ 0.05, log2 ratio ≤ -1)
Conditions in all cases: compound concentration: 200 uM; treatment time: 3 h
USP34 = USP34 (UniProt Q70CQ2)
Procedure, shortened: (§1)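 HEK293T lysate, 495 µg per sample in Tris/CHAPS/IGEPAL buffer with protease inhibitors, was treated in triplicate with fragment at 200 µM or vehicle for 3 h and then with Biotin-Ahx-Ub-VS at 0.5 µM final for 1 h. Labelled DUBs were NeutrAvidin-enriched, digested with LysC and trypsin, and run by diaPASEF LC-MS/MS. Spectronaut label-free quantities were global-median-normalised, and values are average log2 fragment/vehicle ratios by unpaired t-test on proteins with ≥2 unique peptides.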

USP36 = biological target: T1, USP36 (UniProt Q9P275)
T1 sequence (whole entry): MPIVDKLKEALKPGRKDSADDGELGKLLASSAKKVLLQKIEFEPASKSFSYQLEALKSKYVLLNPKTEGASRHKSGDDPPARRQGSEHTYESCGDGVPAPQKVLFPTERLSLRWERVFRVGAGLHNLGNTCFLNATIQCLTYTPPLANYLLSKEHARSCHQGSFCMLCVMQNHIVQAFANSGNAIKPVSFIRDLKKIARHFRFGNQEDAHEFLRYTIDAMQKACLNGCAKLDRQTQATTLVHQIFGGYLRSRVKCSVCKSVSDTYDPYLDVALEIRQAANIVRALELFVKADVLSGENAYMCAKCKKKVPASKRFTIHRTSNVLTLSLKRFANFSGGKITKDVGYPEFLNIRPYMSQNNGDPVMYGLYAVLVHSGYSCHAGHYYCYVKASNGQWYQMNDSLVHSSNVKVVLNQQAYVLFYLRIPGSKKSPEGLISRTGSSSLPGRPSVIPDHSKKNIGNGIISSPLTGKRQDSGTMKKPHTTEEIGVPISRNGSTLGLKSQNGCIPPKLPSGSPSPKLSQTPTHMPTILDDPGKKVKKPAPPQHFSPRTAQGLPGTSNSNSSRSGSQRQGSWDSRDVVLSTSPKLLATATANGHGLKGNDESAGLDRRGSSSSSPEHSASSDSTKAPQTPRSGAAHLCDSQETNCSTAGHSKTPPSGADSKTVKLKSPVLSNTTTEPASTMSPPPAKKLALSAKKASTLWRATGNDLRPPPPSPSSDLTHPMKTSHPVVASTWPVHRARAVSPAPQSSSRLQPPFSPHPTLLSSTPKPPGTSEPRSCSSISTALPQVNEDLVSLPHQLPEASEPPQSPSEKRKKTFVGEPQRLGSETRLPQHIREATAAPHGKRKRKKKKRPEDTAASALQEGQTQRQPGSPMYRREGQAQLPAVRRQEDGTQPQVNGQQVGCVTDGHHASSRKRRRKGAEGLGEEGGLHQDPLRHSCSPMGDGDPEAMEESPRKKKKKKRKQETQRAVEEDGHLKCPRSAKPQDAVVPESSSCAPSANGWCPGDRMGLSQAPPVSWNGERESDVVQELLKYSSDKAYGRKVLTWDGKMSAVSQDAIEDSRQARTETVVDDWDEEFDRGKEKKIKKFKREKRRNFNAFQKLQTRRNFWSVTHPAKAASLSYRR
Procedure, shortened: as §1

USP38 = biological target: T2, USP38 (UniProt Q8NB14)
T2 sequence (whole entry): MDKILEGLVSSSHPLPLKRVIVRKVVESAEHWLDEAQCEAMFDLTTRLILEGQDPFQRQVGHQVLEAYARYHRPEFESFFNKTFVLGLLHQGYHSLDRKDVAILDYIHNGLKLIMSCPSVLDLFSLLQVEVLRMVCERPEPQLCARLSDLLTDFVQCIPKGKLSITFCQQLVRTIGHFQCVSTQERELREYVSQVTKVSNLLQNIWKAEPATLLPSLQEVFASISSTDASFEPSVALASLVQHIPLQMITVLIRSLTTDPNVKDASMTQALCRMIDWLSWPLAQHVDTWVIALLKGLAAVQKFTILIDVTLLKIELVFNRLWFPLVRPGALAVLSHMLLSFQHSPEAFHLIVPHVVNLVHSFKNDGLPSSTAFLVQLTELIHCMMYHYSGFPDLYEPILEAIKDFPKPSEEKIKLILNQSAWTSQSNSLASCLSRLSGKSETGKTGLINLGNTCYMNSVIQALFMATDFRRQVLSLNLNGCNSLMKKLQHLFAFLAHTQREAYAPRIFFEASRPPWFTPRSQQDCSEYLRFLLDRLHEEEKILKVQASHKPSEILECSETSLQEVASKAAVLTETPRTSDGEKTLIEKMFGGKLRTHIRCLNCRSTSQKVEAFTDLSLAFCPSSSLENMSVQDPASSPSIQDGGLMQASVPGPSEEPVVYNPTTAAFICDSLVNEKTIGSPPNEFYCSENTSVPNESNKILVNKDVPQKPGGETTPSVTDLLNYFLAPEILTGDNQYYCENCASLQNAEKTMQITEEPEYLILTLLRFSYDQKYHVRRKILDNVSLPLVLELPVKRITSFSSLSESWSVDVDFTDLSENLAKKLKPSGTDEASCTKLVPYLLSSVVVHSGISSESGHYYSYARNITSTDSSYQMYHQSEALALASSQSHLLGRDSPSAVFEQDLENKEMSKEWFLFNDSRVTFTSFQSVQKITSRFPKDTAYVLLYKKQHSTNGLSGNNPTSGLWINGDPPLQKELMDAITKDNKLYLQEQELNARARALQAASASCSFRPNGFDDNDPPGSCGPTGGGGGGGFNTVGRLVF
Procedure, shortened: as §1

USP39 = biological target: T3, USP39 (UniProt Q53GS9)
T3 sequence (whole entry): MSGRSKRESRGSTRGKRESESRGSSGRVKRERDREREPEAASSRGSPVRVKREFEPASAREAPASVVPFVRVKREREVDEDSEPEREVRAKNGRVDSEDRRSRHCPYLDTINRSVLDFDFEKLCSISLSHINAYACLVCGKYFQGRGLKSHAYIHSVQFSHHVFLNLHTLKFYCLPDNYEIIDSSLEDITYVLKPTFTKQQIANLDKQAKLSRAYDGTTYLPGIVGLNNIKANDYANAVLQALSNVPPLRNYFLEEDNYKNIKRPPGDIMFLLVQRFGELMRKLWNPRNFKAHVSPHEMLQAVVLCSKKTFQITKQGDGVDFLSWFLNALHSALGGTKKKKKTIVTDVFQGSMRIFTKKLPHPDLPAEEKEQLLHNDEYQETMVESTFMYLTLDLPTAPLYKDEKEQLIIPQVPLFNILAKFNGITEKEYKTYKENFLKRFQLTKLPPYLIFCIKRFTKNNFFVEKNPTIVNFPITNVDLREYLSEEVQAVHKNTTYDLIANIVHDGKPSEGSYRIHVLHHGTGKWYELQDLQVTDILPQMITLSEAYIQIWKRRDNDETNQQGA
Procedure, shortened: as §1

USP4 = biological target: T4, USP4 (UniProt Q13107)
T4 sequence (whole entry): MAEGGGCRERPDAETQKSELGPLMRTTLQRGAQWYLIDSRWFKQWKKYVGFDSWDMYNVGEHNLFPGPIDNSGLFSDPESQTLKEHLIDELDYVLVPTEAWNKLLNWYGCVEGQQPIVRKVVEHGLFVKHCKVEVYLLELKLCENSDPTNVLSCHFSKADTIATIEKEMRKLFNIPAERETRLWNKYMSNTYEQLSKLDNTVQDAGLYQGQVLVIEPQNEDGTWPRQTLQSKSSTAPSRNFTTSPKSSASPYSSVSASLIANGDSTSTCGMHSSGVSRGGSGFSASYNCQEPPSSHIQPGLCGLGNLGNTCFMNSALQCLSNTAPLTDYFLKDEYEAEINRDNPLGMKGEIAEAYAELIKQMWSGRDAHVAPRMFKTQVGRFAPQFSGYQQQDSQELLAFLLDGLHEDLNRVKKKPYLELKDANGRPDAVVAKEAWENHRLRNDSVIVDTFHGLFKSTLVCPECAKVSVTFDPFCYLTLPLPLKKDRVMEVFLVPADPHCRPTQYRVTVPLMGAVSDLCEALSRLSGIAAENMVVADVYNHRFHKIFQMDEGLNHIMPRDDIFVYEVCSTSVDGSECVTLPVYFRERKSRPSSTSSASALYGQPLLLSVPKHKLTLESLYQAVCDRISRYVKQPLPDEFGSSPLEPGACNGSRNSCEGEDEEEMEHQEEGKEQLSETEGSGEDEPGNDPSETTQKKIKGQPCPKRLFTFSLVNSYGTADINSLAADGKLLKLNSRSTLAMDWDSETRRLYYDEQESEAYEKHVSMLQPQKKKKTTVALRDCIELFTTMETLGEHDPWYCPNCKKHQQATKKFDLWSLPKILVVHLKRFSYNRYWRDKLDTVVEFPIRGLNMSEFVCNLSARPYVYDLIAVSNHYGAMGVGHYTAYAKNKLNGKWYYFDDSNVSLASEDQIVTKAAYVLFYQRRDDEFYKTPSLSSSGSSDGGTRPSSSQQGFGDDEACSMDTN
Procedure, shortened: as §1

Measured: log2 ratio of Biotin-Ahx-Ub-VS probe labelling

Chain of USP34 (Q70CQ2 whole entry, the tested form may be a part): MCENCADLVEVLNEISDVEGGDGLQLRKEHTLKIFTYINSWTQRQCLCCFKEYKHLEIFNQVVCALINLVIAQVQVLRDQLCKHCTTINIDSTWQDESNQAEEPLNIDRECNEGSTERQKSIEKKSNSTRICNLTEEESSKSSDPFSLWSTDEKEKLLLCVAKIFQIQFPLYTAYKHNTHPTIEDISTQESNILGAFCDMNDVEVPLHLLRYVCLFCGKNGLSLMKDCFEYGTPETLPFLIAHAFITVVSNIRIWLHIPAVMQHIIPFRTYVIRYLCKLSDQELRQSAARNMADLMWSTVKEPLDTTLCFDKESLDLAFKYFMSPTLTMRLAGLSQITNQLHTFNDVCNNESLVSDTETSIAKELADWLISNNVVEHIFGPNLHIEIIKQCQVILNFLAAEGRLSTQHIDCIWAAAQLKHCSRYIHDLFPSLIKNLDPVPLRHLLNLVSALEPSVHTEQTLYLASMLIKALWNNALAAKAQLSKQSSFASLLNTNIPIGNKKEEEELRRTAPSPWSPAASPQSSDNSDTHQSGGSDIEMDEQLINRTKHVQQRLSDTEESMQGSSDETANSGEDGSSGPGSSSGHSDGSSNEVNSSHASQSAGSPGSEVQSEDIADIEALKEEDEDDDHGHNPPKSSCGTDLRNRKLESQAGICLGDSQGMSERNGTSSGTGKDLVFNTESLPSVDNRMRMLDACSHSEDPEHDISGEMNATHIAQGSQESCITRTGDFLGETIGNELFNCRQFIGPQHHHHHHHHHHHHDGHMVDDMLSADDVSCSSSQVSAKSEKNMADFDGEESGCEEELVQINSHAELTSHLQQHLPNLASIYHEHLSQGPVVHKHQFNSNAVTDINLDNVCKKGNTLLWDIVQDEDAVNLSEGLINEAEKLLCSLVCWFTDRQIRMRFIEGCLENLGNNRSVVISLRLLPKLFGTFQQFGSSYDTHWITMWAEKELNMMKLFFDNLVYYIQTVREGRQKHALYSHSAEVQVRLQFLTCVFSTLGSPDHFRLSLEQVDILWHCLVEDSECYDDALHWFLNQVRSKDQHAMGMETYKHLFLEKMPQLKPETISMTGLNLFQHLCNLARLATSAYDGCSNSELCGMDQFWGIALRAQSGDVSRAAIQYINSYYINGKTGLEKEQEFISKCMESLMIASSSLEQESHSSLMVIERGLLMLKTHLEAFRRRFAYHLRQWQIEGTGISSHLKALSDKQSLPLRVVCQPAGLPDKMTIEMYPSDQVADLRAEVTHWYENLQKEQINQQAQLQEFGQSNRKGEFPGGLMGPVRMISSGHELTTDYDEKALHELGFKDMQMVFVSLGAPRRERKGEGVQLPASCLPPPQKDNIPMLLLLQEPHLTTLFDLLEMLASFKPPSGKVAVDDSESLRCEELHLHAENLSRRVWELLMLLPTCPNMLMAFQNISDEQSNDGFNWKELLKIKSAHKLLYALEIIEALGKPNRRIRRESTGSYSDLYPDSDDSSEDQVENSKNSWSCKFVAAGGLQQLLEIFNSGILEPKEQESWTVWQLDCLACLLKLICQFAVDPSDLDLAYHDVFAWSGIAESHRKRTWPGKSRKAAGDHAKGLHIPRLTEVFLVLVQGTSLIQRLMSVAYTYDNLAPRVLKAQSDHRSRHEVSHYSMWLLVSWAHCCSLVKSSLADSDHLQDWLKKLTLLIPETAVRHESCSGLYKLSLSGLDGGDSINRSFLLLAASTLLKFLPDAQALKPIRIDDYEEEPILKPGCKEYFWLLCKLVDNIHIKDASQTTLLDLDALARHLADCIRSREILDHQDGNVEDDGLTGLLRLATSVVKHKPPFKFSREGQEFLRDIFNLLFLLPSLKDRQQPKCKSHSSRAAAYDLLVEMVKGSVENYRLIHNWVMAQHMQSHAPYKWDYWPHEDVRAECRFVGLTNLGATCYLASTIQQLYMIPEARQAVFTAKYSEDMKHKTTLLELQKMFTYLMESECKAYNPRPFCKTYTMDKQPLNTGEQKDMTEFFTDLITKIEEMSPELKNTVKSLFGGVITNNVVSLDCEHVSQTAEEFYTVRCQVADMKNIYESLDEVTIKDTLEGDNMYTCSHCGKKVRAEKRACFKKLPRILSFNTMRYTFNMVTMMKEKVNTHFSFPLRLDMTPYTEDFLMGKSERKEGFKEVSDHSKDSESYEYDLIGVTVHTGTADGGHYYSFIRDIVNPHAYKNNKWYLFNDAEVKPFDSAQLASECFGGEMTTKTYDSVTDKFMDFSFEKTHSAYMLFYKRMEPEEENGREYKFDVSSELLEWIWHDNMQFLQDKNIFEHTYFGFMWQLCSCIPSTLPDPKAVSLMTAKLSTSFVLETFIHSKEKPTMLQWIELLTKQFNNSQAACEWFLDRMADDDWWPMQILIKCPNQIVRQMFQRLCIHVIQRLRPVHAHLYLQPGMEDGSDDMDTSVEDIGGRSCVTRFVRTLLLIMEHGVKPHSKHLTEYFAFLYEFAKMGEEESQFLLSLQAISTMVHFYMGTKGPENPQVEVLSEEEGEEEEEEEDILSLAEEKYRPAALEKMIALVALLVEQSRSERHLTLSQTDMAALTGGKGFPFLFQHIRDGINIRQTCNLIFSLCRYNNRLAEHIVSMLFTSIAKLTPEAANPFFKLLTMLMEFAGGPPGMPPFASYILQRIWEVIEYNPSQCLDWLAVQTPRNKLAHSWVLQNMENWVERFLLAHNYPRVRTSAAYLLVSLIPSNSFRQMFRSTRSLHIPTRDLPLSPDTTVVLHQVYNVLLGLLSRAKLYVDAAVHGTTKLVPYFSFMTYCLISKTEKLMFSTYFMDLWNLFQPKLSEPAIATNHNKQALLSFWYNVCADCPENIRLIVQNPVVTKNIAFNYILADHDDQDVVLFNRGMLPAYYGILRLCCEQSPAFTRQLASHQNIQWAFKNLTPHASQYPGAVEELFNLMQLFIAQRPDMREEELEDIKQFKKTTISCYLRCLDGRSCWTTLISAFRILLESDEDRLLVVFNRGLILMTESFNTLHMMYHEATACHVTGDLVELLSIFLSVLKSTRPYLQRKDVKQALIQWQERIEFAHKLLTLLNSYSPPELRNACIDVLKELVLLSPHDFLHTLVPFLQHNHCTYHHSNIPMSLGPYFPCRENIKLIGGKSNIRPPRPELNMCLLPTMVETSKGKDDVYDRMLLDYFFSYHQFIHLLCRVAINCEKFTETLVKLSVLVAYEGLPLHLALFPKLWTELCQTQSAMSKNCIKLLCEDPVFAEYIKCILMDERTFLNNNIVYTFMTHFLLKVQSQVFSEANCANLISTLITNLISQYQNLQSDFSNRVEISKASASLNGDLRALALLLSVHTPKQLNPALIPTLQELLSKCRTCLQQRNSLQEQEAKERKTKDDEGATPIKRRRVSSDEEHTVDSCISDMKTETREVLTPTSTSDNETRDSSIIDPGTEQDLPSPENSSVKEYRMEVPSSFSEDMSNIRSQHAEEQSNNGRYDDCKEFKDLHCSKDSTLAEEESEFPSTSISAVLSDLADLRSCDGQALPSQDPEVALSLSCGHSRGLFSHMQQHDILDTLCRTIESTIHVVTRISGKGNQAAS

CN(Cc1nc2ccccc2[nH]1)C(=O)CCl.Cl
inactive: USP34 -0.266 | USP36 0.0504 | USP38 0.056 | USP39 0.391 | USP4 -0.0216

From the supplement of paper PMC11732987, “Enantioselective OTUD7B fragment discovery through chemoproteomics screening and high-throughput optimisation” (Communications Chemistry, 2025)
